Reference: PubChem BioAssay (Tox21)
Inconclusive results are not listed. Active and inactive are the calls of the source. Unless noted, calls come from the whole dose curve.

Experiments:
[1] = Nuclear factor erythroid 2-related factor 2/antioxidant responsive element (Nrf2/ARE) small molecule agonists: qHTS cell viability counter screen in human keratinocytes (AID 1919968; active = well fitted curve in the direction sought with a large enough effect in the repeat runs; an effect the other way counts as inactive or inconclusive; note: nearly all actives have a fitted effect of over 55% in size; note: potency is the fitted concentration of half-maximal effect)
In short: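 Seed 1,500 KeratinoSens cells per well, then incubate 5 h at 37 C/5% CO2. Add compounds in DMSO and incubate 23 h. Add CellTiter-Fluor, wait 1 h and read fluorescence.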

[2] = biological target: Gonadotropin-releasing hormone receptor (Homo sapiens) (UniProt P30968); experiment: Human gonadotropin-releasing hormone receptor (GnRHR) small molecule agonists, calcium flux assay in GnRHR-HEK293 cells (AID 1920063); note: nearly all actives have a fitted effect of over 35% in size; note: potency is the fitted concentration of half-maximal effect
Sequence of Gonadotropin-releasing hormone receptor (Homo sapiens) (P30968 whole entry, looked up): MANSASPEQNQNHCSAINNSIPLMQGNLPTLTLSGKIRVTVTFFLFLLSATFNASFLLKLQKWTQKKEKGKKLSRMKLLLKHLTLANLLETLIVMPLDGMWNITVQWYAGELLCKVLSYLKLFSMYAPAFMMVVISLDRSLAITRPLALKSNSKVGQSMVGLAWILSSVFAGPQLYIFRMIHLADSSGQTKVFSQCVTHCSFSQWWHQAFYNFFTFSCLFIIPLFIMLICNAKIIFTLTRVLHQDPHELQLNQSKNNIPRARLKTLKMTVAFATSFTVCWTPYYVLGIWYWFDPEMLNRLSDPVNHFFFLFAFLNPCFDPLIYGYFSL
In short: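 Cells: HEK293 stably expressing human GnRHR. Steps: overnight (18 h) culture, 1 h calcium dye loading at 37 C, compound addition, kinetic fluorescence read at 480/540 nm. Each compound tested at 15 concentrations in triplicate.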

[3] = biological target: KiSS-1 receptor (Homo sapiens) (UniProt Q969F8); experiment: Human kisspeptin (KISS1R) small molecule agonists, calcium flux assay in KISS1R-HEK293 cells (AID 1920064; active = well fitted curve in the direction sought with a large enough effect in the repeat runs; an effect the other way counts as inactive or inconclusive)
Sequence of KiSS-1 receptor (Homo sapiens) (Q969F8 whole entry, looked up): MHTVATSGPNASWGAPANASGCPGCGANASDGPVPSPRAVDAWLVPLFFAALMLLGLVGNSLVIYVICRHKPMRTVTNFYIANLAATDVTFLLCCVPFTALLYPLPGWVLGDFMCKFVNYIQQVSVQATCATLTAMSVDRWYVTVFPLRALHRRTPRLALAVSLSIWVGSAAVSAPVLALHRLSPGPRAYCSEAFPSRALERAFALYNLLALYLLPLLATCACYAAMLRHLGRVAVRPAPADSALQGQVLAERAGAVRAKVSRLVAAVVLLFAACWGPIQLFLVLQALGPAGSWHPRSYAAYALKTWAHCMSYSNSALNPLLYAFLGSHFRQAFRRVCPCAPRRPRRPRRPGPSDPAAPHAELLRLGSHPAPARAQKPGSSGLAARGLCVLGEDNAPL
In short: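 Cells plated and incubated 18 h; dye added, 1 h at 37 C; compounds in DMSO pinned in; signal read at 480/540 nm every second for 3 min. Each compound tested at 15 concentrations in triplicate.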

[4] = G protein-coupled receptor (GPCR) small molecule agonists, calcium flux assay: HEK293 wild type cell line counter screen (AID 1920065)
In short: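 Counter-screen of the Tox21 10K library for non-specific calcium release: dye-loaded cells received compounds in DMSO and were monitored by kinetic fluorescence (480/540 nm, 3 min). Fifteen concentrations, run in triplicate.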

[5] = p53 small molecule agonists, cell-based qHTS assay with human liver microsomes (AID 1963577);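 note: p53 response element beta-lactamase reporter cells with liver microsomes plus NADPH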
In short: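 With metabolic activation: human liver microsomes (0.5 mg/mL final) plus NADPH (0.5 mg/mL final) added alongside compounds to p53RE-bla cells; 16 h 37 C exposure; beta-lactamase read by LiveBLAzer fluorescence.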

[6] = p53 small molecule agonists, cell-based qHTS assay with rat liver microsomes (AID 1963578)
In short: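 Metabolic activation by rat liver microsomes and NADPH, each 0.5 mg/mL final, added right after compounds to p53RE-bla reporter cells (4,000/well, plated 5 h earlier). 16 h at 37 C, then LiveBLAzer substrate for 2 h at room temperature in the dark; fluorescence read-out.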

[7] = p53 small molecule agonists, cell-based qHTS assay with human liver microsomes: qHTS cell viability counter screen (AID 1963579); note: nearly all actives have a fitted effect of over 45% in size
In short: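 Metabolic activation used human liver microsomes and NADPH, both 0.5 mg/mL final, over 16 hours at 37 C on p53RE-bla cells (4,000/well). Cytotoxicity measured by CellTiter-Glo luminescence, 30 min at room temperature.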

[8] = p53 small molecule agonists, cell-based qHTS assay with rat liver microsomes: qHTS cell viability counter screen (AID 1963580); note: nearly all actives have a fitted effect of over 45% in size
In short: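 p53RE-bla HCT-116 cells were exposed 16 h at 37 C to compounds with rat liver microsomes (0.5 mg/mL) and NADPH (0.5 mg/mL). Viability was measured in the same wells as ATP content by CellTiter-Glo luminescence.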

[9] = biological target: 5-hydroxytryptamine receptor 2A (Homo sapiens) (UniProt P28223); experiment: 5-hydroxytryptamine receptor 2A (HTR2A) small molecule antagonists, cell-based qHTS assay (AID 1963586); note: nearly all actives have a fitted effect of over 45% in size
Sequence of 5-hydroxytryptamine receptor 2A (Homo sapiens) (P28223 whole entry, looked up): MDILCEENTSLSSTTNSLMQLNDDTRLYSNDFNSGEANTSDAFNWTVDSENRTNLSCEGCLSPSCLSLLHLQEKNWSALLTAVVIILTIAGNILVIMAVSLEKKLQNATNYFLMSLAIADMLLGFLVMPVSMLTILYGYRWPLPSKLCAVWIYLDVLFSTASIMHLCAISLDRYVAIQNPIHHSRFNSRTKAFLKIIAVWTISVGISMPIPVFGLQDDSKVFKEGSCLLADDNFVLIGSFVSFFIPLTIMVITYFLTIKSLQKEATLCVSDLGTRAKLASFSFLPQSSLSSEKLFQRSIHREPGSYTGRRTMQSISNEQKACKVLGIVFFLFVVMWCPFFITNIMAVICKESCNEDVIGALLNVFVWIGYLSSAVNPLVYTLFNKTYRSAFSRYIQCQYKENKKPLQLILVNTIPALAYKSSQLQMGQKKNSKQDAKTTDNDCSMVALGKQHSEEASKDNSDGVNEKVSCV
In short: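 Antagonist-mode intracellular calcium assay: DOI (4 nM) added after 5 min compound pre-incubation at room temperature to dye-loaded HTR2A-CHO cells. Fluorescence followed for 3 min, sampled every second.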

[10] = biological target: 5-hydroxytryptamine receptor 2A (Homo sapiens) (UniProt P28223); experiment: 5-hydroxytryptamine receptor 2A (HTR2A) small molecule agonists, cell-based qHTS assay (AID 1963587); note: nearly all actives have a fitted effect of over 30% in size
In short: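 CHO cells stably expressing human HTR2A, plated 18 h, loaded with calcium dye 1 h at 37 C. Agonist mode: compounds added and intracellular calcium fluorescence recorded kinetically for 2 min at 1 sec intervals.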

[11] = biological target: Muscarinic acetylcholine receptor M1 (Homo sapiens) (UniProt P11229); experiment: Cholinergic receptor muscarinic 1 (CHRM1) small molecule antagonists, cell-based qHTS assay (AID 1963588); note: nearly all actives have a fitted effect of over 40% in size
Sequence of Muscarinic acetylcholine receptor M1 (Homo sapiens) (P11229 whole entry, looked up): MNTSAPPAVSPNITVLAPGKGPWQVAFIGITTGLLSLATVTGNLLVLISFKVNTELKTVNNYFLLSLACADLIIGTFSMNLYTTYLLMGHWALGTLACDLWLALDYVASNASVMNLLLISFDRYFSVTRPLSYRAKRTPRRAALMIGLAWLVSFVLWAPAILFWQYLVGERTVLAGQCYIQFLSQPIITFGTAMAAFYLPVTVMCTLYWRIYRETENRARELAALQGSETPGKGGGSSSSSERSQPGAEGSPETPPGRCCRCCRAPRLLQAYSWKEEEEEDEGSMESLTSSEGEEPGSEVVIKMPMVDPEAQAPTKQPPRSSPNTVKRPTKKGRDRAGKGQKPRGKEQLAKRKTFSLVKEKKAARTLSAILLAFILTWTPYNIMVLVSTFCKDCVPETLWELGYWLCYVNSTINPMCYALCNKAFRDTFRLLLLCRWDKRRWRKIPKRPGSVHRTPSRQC
In short: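 CHRM1-CHO calcium-flux assay, antagonist mode. Cells were seeded 18 h, dye-loaded 1 h at 37 C and given compound for 5 min at RT, then acetylcholine was added at 50nM. FDSS fluorescence was read 3 min; 15 concentrations, three runs.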

[12] = biological target: Muscarinic acetylcholine receptor M1 (Homo sapiens) (UniProt P11229); experiment: Cholinergic receptor muscarinic 1 (CHRM1) small molecule agonists, cell-based qHTS assay (AID 1963589); note: nearly all actives have a fitted effect of over 35% in size
In short: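 Agonist-mode qHTS in CHO cells stably carrying human muscarinic M1. Intracellular calcium is tracked by fluorescence every second after compound transfer; each compound runs at 15 concentrations in three independent runs.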

[13] = cAMP Responsive Elements (CRE) small molecule agonists, cell-based qHTS assay (AID 1963590)
In short: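 Agonist mode qHTS in CRE-bla HEK 293T cells: compounds dosed from DMSO for 3 h at 37 C/5% CO2, followed by LiveBLAzer B/G FRET substrate for 2 h at room temperature.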

[14] = cAMP Responsive Elements (CRE) small molecule antagonists, cell-based qHTS assay (AID 1963591; active = well fitted inhibition curve with a large enough effect in the signal ratio in the repeat runs, not every such curve was filed as active; the % refers to the signal ratio)
In short: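 Antagonist mode: test compounds are co-incubated with the adenylyl cyclase activator NKH477 (0.25 uM final) on CRE-bla HEK293T cells for 3 h at 37 °C, followed by LiveBLAzer substrate loading.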

[15] = biological target: Beta-2 adrenergic receptor (Homo sapiens) (UniProt P07550); experiment: Adrenergic beta2 receptor (ADRB2) small molecule antagonists, cell-based qHTS assay (AID 1963592); note: series mostly up to about 92 µM; nearly all actives have a fitted effect of over 50% in size
Sequence of Beta-2 adrenergic receptor (Homo sapiens) (P07550 whole entry, looked up): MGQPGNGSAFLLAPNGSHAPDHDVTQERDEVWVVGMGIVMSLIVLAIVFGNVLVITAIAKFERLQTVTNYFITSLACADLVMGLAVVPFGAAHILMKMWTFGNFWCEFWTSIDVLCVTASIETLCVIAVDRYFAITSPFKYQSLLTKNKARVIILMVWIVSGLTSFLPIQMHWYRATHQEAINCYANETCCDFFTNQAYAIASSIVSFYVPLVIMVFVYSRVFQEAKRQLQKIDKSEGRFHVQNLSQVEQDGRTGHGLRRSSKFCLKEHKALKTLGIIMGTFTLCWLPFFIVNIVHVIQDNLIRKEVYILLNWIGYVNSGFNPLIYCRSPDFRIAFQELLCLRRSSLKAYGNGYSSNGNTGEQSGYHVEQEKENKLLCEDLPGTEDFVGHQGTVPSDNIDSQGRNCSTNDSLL
In short: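 Cells (CHO, stable ADRB2 overexpression) incubated 18-20hr at 37C; compounds added from DMSO; agonist mix (1nM isoproterenol, 100uM IBMX, 25uM Ro-20-1724) added; 0.5hr RT; d2-cAMP and anti-cAMP-cryptate added; 1hr RT; 665/615 nm read.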

[16] = biological target: D(2) dopamine receptor (Homo sapiens) (UniProt P14416); experiment: Dopamine D2 receptor (DRD2) small molecule antagonists, cell-based qHTS assay (AID 1963595; active = well fitted inhibition curve with a large enough effect in the signal ratio in the repeat runs, with a control signal flat; the % refers to the signal ratio; note: potency is the fitted concentration of half-maximal effect)
Sequence of D(2) dopamine receptor (Homo sapiens) (P14416 whole entry, looked up): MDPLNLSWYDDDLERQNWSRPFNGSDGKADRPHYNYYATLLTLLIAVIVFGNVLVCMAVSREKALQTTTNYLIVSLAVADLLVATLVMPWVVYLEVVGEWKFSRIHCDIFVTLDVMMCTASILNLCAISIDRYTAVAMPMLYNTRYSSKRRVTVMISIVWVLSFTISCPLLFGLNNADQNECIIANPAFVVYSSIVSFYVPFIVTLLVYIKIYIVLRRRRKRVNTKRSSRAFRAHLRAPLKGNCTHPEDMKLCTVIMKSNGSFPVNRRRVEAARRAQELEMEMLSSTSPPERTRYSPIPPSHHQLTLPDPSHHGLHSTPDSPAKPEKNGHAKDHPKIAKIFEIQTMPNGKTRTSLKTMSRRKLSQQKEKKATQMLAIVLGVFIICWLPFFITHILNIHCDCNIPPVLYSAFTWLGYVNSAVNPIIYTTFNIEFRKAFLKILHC
In short: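 DRD2-HEK293; 0.1 mM Ro20-1724; cpd 10 min RT; NKH477 200 nM + quinpirole 12 nM, 30 min RT; HTRF cAMP (cAMP-d2/anti-cAMP cryptate), 665/620 nm ratio after 1 h.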

[17] = p53 small molecule agonists, cell-based qHTS assay: qHTS cell viability counter screen (AID 1963581); note: nearly all actives have a fitted effect of over 45% in size; note: potency is the fitted concentration of half-maximal effect
In short: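 Cells: HCT-116 with p53 response element-driven beta-lactamase. Treatment: 16 h, 37 C, compounds in DMSO. Read: CellTiter-Glo luminescence after 30 min RT.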

[18] = p53 small molecule agonists, cell-based qHTS assay (AID 1963582; active = well fitted activation curve with a large enough effect in the signal ratio in the repeat runs, not every such curve was filed as active; the % refers to the signal ratio)
In short: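 Quantitative HTS in p53RE-bla cells: after a 5 h settling period, compounds delivered in DMSO were left on cells for 16 h at 37 C, and reporter induction was measured as fluorescence following 2 h substrate loading.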

[19] = biological target: Beta-2 adrenergic receptor (Homo sapiens) (UniProt P07550); experiment: Adrenergic beta2 receptor (ADRB2) small molecule agonists, cell-based qHTS assay (AID 1963593);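 note: CHO cells stably overexpressing human ADRB2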
In short: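 CHO cells stably over-expressing ADRB2 were plated overnight at 37C, then dosed with compounds plus a stimulation mix containing 100uM IBMX and 25uM Ro-20-1724 for 0.5hr at room temperature. cAMP was measured by HTRF competition, 1hr.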

[20] = biological target: D(2) dopamine receptor (Homo sapiens) (UniProt P14416); experiment: Dopamine D2 receptor (DRD2) small molecule agonists, cell-based qHTS assay (AID 1963594); note: nearly all actives have a fitted effect of over 35% in size; note: potency is the fitted concentration of half-maximal effect
In short: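 HEK293 cells stably expressing human DRD2, pre-treated with PDE inhibitor Ro20-1724 (0.1 mM final) and compound 10 min at room temperature, then stimulated with NKH477 (200nM […]) for 30 min. cAMP read by HTRF (665/620 nm).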

Measured: Potency

Nc1ncnc2c1ncn2[C@@H]1O[C@H](CO)[C@@H](O)[C@H]1O
not listed: [17] | [18] | [19] | [20]
inactive: all other assays above

CC1=NN(c2ccc(C(=O)O)cc2)C(=O)C1
not listed: [8] | [9]
inactive: all other assays above

CN1CCOC(c2ccccc2)c2ccccc2C1 (stereo not given)
not listed: [14] | [17]
inactive: all other assays above

CN(C)CCOC1=Cc2ccccc2Sc2ccc(Cl)cc21
not listed: [7] | [9] | [11] | [16] | [17] | [18]
inactive: all other assays above

O=C(O)Cn1c(C(=O)Nc2nc(-c3ccccc3Cl)cs2)cc2ccccc21
active: [2] 3.38 µM
not listed: [11] | [13] | [14] | [17] | [18] | [19] | [20]
inactive: all other assays above

Nc1ccc2cc(S(=O)(=O)O)cc(O)c2c1
not listed: [7] | [13] | [15] | [16] | [18] | [19] | [20]
inactive: all other assays above

CC(C)Nc1cccnc1N1CCN(C(=O)c2cc3cc(NS(C)(=O)=O)ccc3[nH]2)CC1
not listed: [14] | [17] | [19] | [20]
inactive: all other assays above

O=C(O)c1cc(Cl)cc(Cl)c1O
not listed: [8] | [9] | [13] | [19]
inactive: all other assays above

CC1(C)S[C@@H]2[C@H](NC(=O)C(c3ccccc3)S(=O)(=O)O)C(=O)N2[C@H]1C(=O)O (stereo not given in full)
not listed: [7] | [14] | [16]
inactive: all other assays above

Oc1cc2ccccc2cc1O
not listed: [7] | [17]
inactive: all other assays above

C=Cc1ccccc1
not listed: [17] | [18] | [19]
inactive: all other assays above

CC(=O)OC1CCCCC1C(C)(C)C (stereo not given)
not listed: [6] | [10] | [12] | [14]
inactive: all other assays above

CC(CCc1ccc(O)cc1)NCCc1ccc(O)c(O)c1 (stereo not given)
active: [20] 0.0779 µM | [16] 10.6 µM
inactive: [1] | [2] | [3] | [4] | [5] | [6] | [8] | [14] | [15]

CCCN(CCC)c1c([N+](=O)[O-])cc(C(F)(F)F)c(N)c1[N+](=O)[O-]
active: [1] 24.3 µM | [17] 18.2 µM
not listed: [8] | [9] | [11] | [13] | [14] | [16]
inactive: all other assays above

O=C(NCCO[N+](=O)[O-])c1cccnc1
not listed: [6] | [10] | [11]
inactive: all other assays above

OCCN(CCO)c1ccccc1
not listed: [8] | [11] | [15] | [19]
inactive: all other assays above

O=C1c2ccccc2C(=O)C1c1ccc2ccccc2n1
not listed: [8] | [10] | [13] | [14] | [19]
inactive: all other assays above
